Compounds without any hit were thinned out: in the full panel of roughly 83,000, 20% have a hit.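 The test compound was applied at a single concentration to cells in 96-well plates for 48 hours, and percent growth was recorded.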 Activity calls are given as the source filed them. Rule for the calls: active = growth percent below 10; inactive = the rest.
tested on: CAKI-1 renal; assay: NCI-60 one-dose screen, 48 h (100 = growth as untreated, 0 = no growth, -100 = all killed); conditions: 10 µM unless noted

SMILES | growth
COc1ccc(-c2nc(N=Nc3c(O)[nH]c4ccccc34)nc(N3CCOCC3)c2C#N)cc1 | 43.3% (inactive)
COc1cc2nc(-c3ccc(C(F)(F)F)cc3)cc(OCCN3CCCC3)c2cc1OC | 68.7% (inactive)
NC(=S)N/N=C(/c1ccccc1)c1ccccc1N | 80.9% (inactive)
C=C(C)[C@@H]1CC[C@]2(C=O)CC[C@]3(C)[C@H](CC[C@@H]4[C@@]5(C)CCCNC(C)(C)[C@@H]5CC[C@]43C)[C@@H]12 | 89.4% (inactive)
CCCNC(=O)Oc1ccc(/C(=C(\C)c2ccccc2)c2ccc(OCCN3CCCCC3)cc2)cc1 | 65.8% (inactive)
CCOC(=O)Oc1c(OC)cc(C(=O)O[C@@H]2C[C@@H]3CN4CCc5c([nH]c6cc(OC)ccc56)[C@H]4C[C@@H]3[C@H](C(=O)OC)[C@H]2OC)cc1OC | 65.5% (inactive)
COc1ccc(OC)c(/C=C/[C@H]2O[C@@H](C)[C@H](O)[C@@H]2O)c1 | 96.9% (inactive)
CCC(=O)c1ccc(O)c(OC)c1 | 100% (inactive)
Clc1cc(Cl)cc(N2N=C(c3cccc(Nc4ccncc4)c3)CC2c2ccccc2)c1 (stereo unspecified) | 27% (inactive)
Fc1cc(C2=NNC(c3ccc[nH]3)C2)ccc1-n1ccc(C(F)(F)F)n1 (stereo unspecified) | 66.5% (inactive)
Clc1nc(Nc2ccccc2)nc(Nc2ccccc2)n1 | 86.5% (inactive)
Cn1c(=O)c2[nH]c(CCCc3nc4c([nH]3)c(=O)n(C)c(=O)n4C)nc2n(C)c1=O | 108% (inactive)
C=C1C(=O)O[C@H]2[C@H]1CC/C(COC(=O)NCCc1c[nH]c3ccc(Cl)cc13)=C\CC[C@@]1(C)O[C@@H]21 | -100% (active)
Cc1[nH]c(C(=O)Nc2ccccc2OCc2cccc(C(=O)NCCN)c2)c(Cl)c1Cl | 85.6% (inactive)
COc1cc2oc(-c3cccc(C(=O)Nc4ccc(Cl)cc4)c3)cc(=O)c2c(OC)c1OC | 8.22% (active)
O=C(Nc1nc2ccc(S(=O)(=O)Nc3ccc(C4(C(F)(F)F)CC4)cc3)cc2[nH]1)c1cnccn1 | 28.6% (inactive)
CCCCCCCCCCN=C(N)N=C(N)N | 43.4% (inactive)
CC(C)NC(=O)N1C(=O)CCC1NNC(=O)c1ccc([N+](=O)[O-])cc1 (stereo unspecified) | 100% (inactive)
N#Cc1cc(-c2nc3ccccc3s2)c(=O)n(NS(=O)(=O)c2ccc(Cl)cc2)c1N | 80.5% (inactive)

SMILES | growth
O=C1c2ccccc2-c2c1c1c(NCCCO)nc3ccccc3c1n2Cc1ccccc1 | 33.9% (inactive)
COC(=O)N[C@H]1CCc2cc(OC)c(OC)c(OC)c2-c2ccc(SC)c(=O)cc21 | 17% (inactive)
COc1nccnn1 | 108% (inactive)
Cc1ccc(C(=O)Nc2ccccc2C(=O)N/N=C(\c2ccccc2)c2ccccn2)cc1 | 10.5% (inactive)
CCCCN(CCCC)CCc1c(C)cc(C)c(CCN(CCCC)CCCC)c1O | 39.7% (inactive)
Nc1cc(N)c2cccnc2c1O | 35.3% (inactive)
CN1CCCC1=Nc1ccccc1 | 94.6% (inactive)
COc1ccc(CNC(=O)COc2ccc(/C=N/Nc3nc4ccccc4s3)cc2)cc1 | 27.9% (inactive)
O=C1OC(=O)C2C1CC=CC2c1ccccc1 (stereo unspecified) | 102% (inactive)
COc1ccc(CC(C)=C(c2ccc(OCCN(C)C)cc2)c2ccc(OCCN(C)C)cc2)cc1 | 84% (inactive)
O=C(N=Nc1c(O)[nH]c2ccc(F)cc12)c1cc2ccccc2[nH]1 | 80.7% (inactive)
O=S(=O)(NCCNc1nccc(-c2c(-c3cccc(F)c3)nc3occn23)n1)c1cccc2ccccc12 | 25% (inactive)
O=S(=O)(c1ccc(N/N=C\c2ccccc2)cc1)c1ccc(N/N=C/c2ccccc2)cc1 | 67.7% (inactive)
CCOc1ccc(/C=N/Nc2cc(C)nc3ccc(Cl)cc23)cc1 | 78.2% (inactive)
CC(C)Cc1ccc(C(C)C(=O)NCc2c[nH]c3ccc(Cl)cc23)cc1 (stereo unspecified) | 81.7% (inactive)
COc1ccccc1OCC(=O)N1CCCCCC1 | 84.1% (inactive)
Nc1nc(SN=Nc2ccc(S(N)(=O)=O)cc2)c2[nH]cnc2n1 | 1.85% (active)
COc1ccc(C2CC(n3nnnc3-c3ccccc3)=NN2)cc1 (stereo unspecified) | 8.64% (active)
CC(c1ccccc1)n1ccnc1CO (stereo unspecified) | 88.9% (inactive)

tested on: CCRF-CEM leukemia; assay: as above; conditions: 10 µM unless noted

SMILES | growth
COc1ccc(-c2nc(N=Nc3c(O)[nH]c4ccccc34)nc(N3CCOCC3)c2C#N)cc1 | 75.5% (inactive)
COc1cc2nc(-c3ccc(C(F)(F)F)cc3)cc(OCCN3CCCC3)c2cc1OC | 77.8% (inactive)
NC(=S)N/N=C(/c1ccccc1)c1ccccc1N | 60.2% (inactive)
C=C(C)[C@@H]1CC[C@]2(C=O)CC[C@]3(C)[C@H](CC[C@@H]4[C@@]5(C)CCCNC(C)(C)[C@@H]5CC[C@]43C)[C@@H]12 | 59.7% (inactive)
CCCNC(=O)Oc1ccc(/C(=C(\C)c2ccccc2)c2ccc(OCCN3CCCCC3)cc2)cc1 | 72.2% (inactive)
CCOC(=O)Oc1c(OC)cc(C(=O)O[C@@H]2C[C@@H]3CN4CCc5c([nH]c6cc(OC)ccc56)[C@H]4C[C@@H]3[C@H](C(=O)OC)[C@H]2OC)cc1OC | -10.8% (active)
COc1ccc(OC)c(/C=C/[C@H]2O[C@@H](C)[C@H](O)[C@@H]2O)c1 | 98.3% (inactive)
CCC(=O)c1ccc(O)c(OC)c1 | 91% (inactive)
Clc1cc(Cl)cc(N2N=C(c3cccc(Nc4ccncc4)c3)CC2c2ccccc2)c1 (stereo unspecified) | 28.3% (inactive)
Fc1cc(C2=NNC(c3ccc[nH]3)C2)ccc1-n1ccc(C(F)(F)F)n1 (stereo unspecified) | 68.3% (inactive)
Clc1nc(Nc2ccccc2)nc(Nc2ccccc2)n1 | 91.7% (inactive)
Cn1c(=O)c2[nH]c(CCCc3nc4c([nH]3)c(=O)n(C)c(=O)n4C)nc2n(C)c1=O | 124% (inactive)
C=C1C(=O)O[C@H]2[C@H]1CC/C(COC(=O)NCCc1c[nH]c3ccc(Cl)cc13)=C\CC[C@@]1(C)O[C@@H]21 | -18.3% (active)
Cc1[nH]c(C(=O)Nc2ccccc2OCc2cccc(C(=O)NCCN)c2)c(Cl)c1Cl | 25.1% (inactive)
COc1cc2oc(-c3cccc(C(=O)Nc4ccc(Cl)cc4)c3)cc(=O)c2c(OC)c1OC | 28.5% (inactive)
O=C(Nc1nc2ccc(S(=O)(=O)Nc3ccc(C4(C(F)(F)F)CC4)cc3)cc2[nH]1)c1cnccn1 | 19.9% (inactive)
CCCCCCCCCCN=C(N)N=C(N)N | 35.7% (inactive)
CC(C)NC(=O)N1C(=O)CCC1NNC(=O)c1ccc([N+](=O)[O-])cc1 (stereo unspecified) | 104% (inactive)
N#Cc1cc(-c2nc3ccccc3s2)c(=O)n(NS(=O)(=O)c2ccc(Cl)cc2)c1N | 107% (inactive)

SMILES | growth
O=C1c2ccccc2-c2c1c1c(NCCCO)nc3ccccc3c1n2Cc1ccccc1 | 36% (inactive)
COC(=O)N[C@H]1CCc2cc(OC)c(OC)c(OC)c2-c2ccc(SC)c(=O)cc21 | 15.6% (inactive)
COc1nccnn1 | 99.8% (inactive)
Cc1ccc(C(=O)Nc2ccccc2C(=O)N/N=C(\c2ccccc2)c2ccccn2)cc1 | 8.79% (active)
CCCCN(CCCC)CCc1c(C)cc(C)c(CCN(CCCC)CCCC)c1O | 26.6% (inactive)
Nc1cc(N)c2cccnc2c1O | 2.91% (active)
CN1CCCC1=Nc1ccccc1 | 105% (inactive)
COc1ccc(CNC(=O)COc2ccc(/C=N/Nc3nc4ccccc4s3)cc2)cc1 | 62.4% (inactive)
O=C1OC(=O)C2C1CC=CC2c1ccccc1 (stereo unspecified) | 84.2% (inactive)
COc1ccc(CC(C)=C(c2ccc(OCCN(C)C)cc2)c2ccc(OCCN(C)C)cc2)cc1 | 17.1% (inactive)
O=C(N=Nc1c(O)[nH]c2ccc(F)cc12)c1cc2ccccc2[nH]1 | 99.5% (inactive)
O=S(=O)(NCCNc1nccc(-c2c(-c3cccc(F)c3)nc3occn23)n1)c1cccc2ccccc12 | 43.8% (inactive)
O=S(=O)(c1ccc(N/N=C\c2ccccc2)cc1)c1ccc(N/N=C/c2ccccc2)cc1 | 88.7% (inactive)
CCOc1ccc(/C=N/Nc2cc(C)nc3ccc(Cl)cc23)cc1 | 0.25% (active)
CC(C)Cc1ccc(C(C)C(=O)NCc2c[nH]c3ccc(Cl)cc23)cc1 (stereo unspecified) | 73.8% (inactive)
COc1ccccc1OCC(=O)N1CCCCCC1 | 101% (inactive)
Nc1nc(SN=Nc2ccc(S(N)(=O)=O)cc2)c2[nH]cnc2n1 | -2.18% (active)
COc1ccc(C2CC(n3nnnc3-c3ccccc3)=NN2)cc1 (stereo unspecified) | 39.6% (inactive)
CC(c1ccccc1)n1ccnc1CO (stereo unspecified) | 105% (inactive)

Source: PubChem BioAssay (NCI)
